# Assay results from PubChem BioAssay AID1851 (National Center for Advancing Translational Sciences (NCATS), 2009).
# Several values for one entry are separate records, joined by “and”; a condition that tells them apart may be missing. Equal entries are not always repeated. Among all 16,000 compounds or so, about 2,600 (16%) were called active. Not shown: some 20% with an inconclusive outcome. Only a sample is shown. The source holds several records for some structures; these can differ, active in one and inactive in another. A number with no mark means an inactive call. Calls follow the shape of the dose curve; as a rule, active = well fitted curve in the direction sought with a large enough effect; inconclusive = small, poorly fitted or top-dose-only effect, or effect the other way; inactive = no such curve, though single readings can be large or run the other way.
# Target: Cytochrome P450 2D6 (Homo sapiens) (UniProt P10635)
# Assay: Cytochrome panel assay with activity outcomes
# Conditions: recombinant CYP, pro-luciferin dealkylation, luminescence, p450-cyp2d6; series mostly up to 57.1 µM
# % is scaled to controls: 0 for no effect and ±100 for the full control effect.
# Sequence of Cytochrome P450 2D6 (Homo sapiens) (P10635 whole entry, looked up): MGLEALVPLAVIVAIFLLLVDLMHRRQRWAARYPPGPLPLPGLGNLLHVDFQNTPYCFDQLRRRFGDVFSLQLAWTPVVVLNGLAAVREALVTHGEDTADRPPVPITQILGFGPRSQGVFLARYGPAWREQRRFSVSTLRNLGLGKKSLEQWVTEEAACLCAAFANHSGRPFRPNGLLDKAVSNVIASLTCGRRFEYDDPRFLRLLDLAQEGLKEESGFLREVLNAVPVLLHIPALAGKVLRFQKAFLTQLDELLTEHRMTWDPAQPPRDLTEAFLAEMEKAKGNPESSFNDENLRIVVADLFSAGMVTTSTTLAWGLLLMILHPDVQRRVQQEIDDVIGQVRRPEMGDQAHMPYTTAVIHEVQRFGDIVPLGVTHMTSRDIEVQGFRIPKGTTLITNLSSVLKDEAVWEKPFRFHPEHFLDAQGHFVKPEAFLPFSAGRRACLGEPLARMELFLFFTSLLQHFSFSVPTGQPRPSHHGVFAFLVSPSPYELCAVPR
Structure (SMILES),AC50,"activity, negative = inhibition"
C[N+](C)(C)CCOC(N)=O,inactive,–
CCn1c(=O)cc(SCC(=O)N2CCN(C(=O)c3ccco3)CC2)c2ccccc21,inactive,–
CC(Oc1ccccc1)C(=O)Nc1nc2c(s1)C(=O)CC(C)(C)C2 (centres undefined),inactive,–
C=CC[C@@H]1C=C[C@H](O/N=C(\C)CCN2CCc3nc(-c4ccccc4)c(-c4ccccc4)cc3C2)[C@H](CO)O1,–,0.49% [at 11.4 µM]
O=C(OCC(=O)c1cccs1)c1cccc(C(=O)OCC(=O)c2cccs2)n1,4.47 µM (active),–
CCNc1ncc2nc(-c3cn(C)c4ccccc34)c(=O)n(CCC#N)c2n1,3.98 µM (active),–
CC(C)NCCOCCSc1ccc(Cl)cc1,3.55 µM (active),–
Cc1cc(C)n(C(=O)c2cc3ccccc3c(=O)o2)n1,inactive,–
O=C(CCN1C(=O)c2cccc3cccc(c23)C1=O)N1CCN(Cc2ccc3c(c2)OCO3)CC1,14.1 µM (active),–
C#CCSc1nc(Cc2ccc(Cl)cc2)nc2ccccc12,inactive,–
CC(C)NC[C@@H](O)COc1ccc(COCCOC(C)C)cc1,inactive,–
CCn1ncc(C(=O)Nc2cc(C)on2)c1C,inactive,–
Cc1ccsc1/C=N/Nc1nc(Cl)c(Cl)cc1Cl,inactive,–
COCCn1c(=O)c(-c2ccc(Cl)cc2)nc2cncnc21,inactive,–
Cc1noc(C)c1-c1nc(Nc2ccc(F)cc2)c2ccccc2n1,inactive,–
COC(=O)[C@@]1(Cc2ccccc2)[C@H]2c3cc(C(=O)N4CCCC4)n(Cc4c(CO)[nH]cc(C)c4=O)c3C[C@H]2CN1C(=O)c1ccccc1,12.6 µM (active),–
CCCSc1nc(SCC(=O)NCc2ccccc2)c2c3c(sc2n1)COC(C)(CC)C3 (centres undefined),inactive,–
CCCCCCc1c(C[C@H](N)C(=O)O)o[nH]c1=O,inactive,–
O=C(NCCO[N+](=O)[O-])c1cccnc1,inactive,–
COC(=O)c1ccccc1NC(=O)c1ccc(COc2ccc(C)c(C)c2)o1,inactive,–
COc1ccc(-c2ccc(N)[n+](CCCC(=O)O)n2)cc1,inactive,–
O=S(=O)(/N=C(\Sc1ccccc1)c1ccccc1)c1ccc(Cl)cc1,inactive,–

Structure (SMILES),AC50,"activity, negative = inhibition"
CC(C)c1nc2oc3ccccc3c(=O)c2c(=O)n1-c1ccccc1,inactive,–
O=C(NCc1n[nH]c(=S)n1-c1ccccc1)c1ccc(S(=O)(=O)N2CCOCC2)cc1,inactive,–
COc1cccc(-c2ccc3ncnc(NCc4cccs4)c3c2)c1,10 µM (active),–
Cn1nc(-c2ccc(N3CCOCC3)c(NS(=O)(=O)c3ccc(Cl)cc3)c2)c2ccccc2c1=O,inactive,–
N#CC1=C(N)OC2=C(C(=O)CCC2)C12CCC1(CC2)OCCO1,inactive,–
N=C(N)SCCN,inactive,–
O=c1c2ccccc2c(-c2ccc(Br)cc2)nn1Cc1ccccc1,inactive,–
COc1cc2nc(N3CCN(C(=O)c4ccco4)CC3)nc(N)c2cc1OC,inactive,–
O=c1oc2ccccc2cc1-c1csc(NN=C2CCCCC2)n1,2.82 µM (active),–
COc1cc(OC)c2cc(-c3ccncc3)cnc2c1,inactive,–
Cc1cc2ncn(/N=C/c3ccc([N+](=O)[O-])o3)c2cc1C,inactive,–
Cc1cnc(CNc2ncncc2-c2c(C)noc2C)cn1,inactive,–
COc1ccc(N2C(=O)CC(S/C(N)=N/N=C(\C)c3cccs3)C2=O)cc1 (centres undefined),inactive,–
CCN(CC)C(=O)Cn1cc(/C=C(\C#N)C(=O)N2CCN(c3ccccc3)CC2)c2ccccc21,inactive,–
O=C(c1cccc(F)c1)N1CCC[C@@]2(CCN(c3cccc(-c4ccccc4)c3)C2)C1,inactive,–
OC[C@H]1NC[C@H](O)[C@@H](O)[C@H]1O,inactive,–
CN1CCC(=C2c3ccccc3CC(=O)c3sccc32)CC1,7.94 µM (active) and 3.16 µM (active) and 5.01 µM (active),–
Fc1ccc([C@H]2CCNC[C@H]2COc2ccc3c(c2)OCO3)cc1,inactive,–
COC(=O)c1cc2c(ccn2-c2ccc(F)cc2)n1C(C)C,inactive,–
CCN1CCN(C(=O)N[C@H](C(=O)N[C@@H]2C(=O)N3C(C(=O)O)=C(CSc4nnnn4C)CS[C@@H]23)c2ccc(O)cc2)C(=O)C1=O,inactive,–
COc1ccc2[nH]cc(CCNc3ncncc3-c3ccccc3C)c2c1,1.26 µM (active),–
CC1=C(C(=O)Nc2ccccc2F)C(c2ccsc2)C2=C(CC(c3ccccc3)CC2=O)N1 (centres undefined),inactive,–

Structure (SMILES),AC50,"activity, negative = inhibition"
CCOC(=O)/C(=C/Nc1ccccc1)[N+](=O)[O-],inactive,–
CCOC(=O)c1cc(-c2ccccc2)sc1NC(=O)C(C)(C)C,inactive,–
COc1ccc(-n2c(=O)c(-c3ccc(F)cc3)nc3cncnc32)cc1,inactive,–
COc1ccc2c(c1)CCc1sc(NC(=O)c3ccc(C)cc3)nc1-2,inactive,–
Cn1cccc1CC(=O)N/N=C\c1cccs1,inactive,–
Cc1ccc(NC(=O)/C(=C\c2cccc([N+](=O)[O-])c2)NC(=O)c2cccs2)cc1,inactive,–
O=C(c1cnccn1)N1CCC2(CCN(Cc3nccs3)CC2)CC1,inactive,–
CC(CC(=O)Nc1ccc(Cl)c([N+](=O)[O-])c1)c1ccccc1 (centres undefined),0.447 µM (active),–
CCC(C)C(NS(=O)(=O)c1ccc(C)cc1)C(=O)Oc1ccc2c3c(c(=O)oc2c1)CCC3 (centres undefined),inactive,–
O=C(Nc1ccccc1)N1CCCC2(CCN(C(=O)c3cnccn3)CC2)C1,inactive,–
CCSc1ncc(/C=N/Nc2ccc(F)cc2)n1C,0.631 µM (active),–
Cc1nc(C(=O)Nc2cccc(Cl)c2Cl)nn1-c1cc(OC(C)C)c(Cl)cc1Cl,inactive,–
Cc1cnc(CNc2cc(-c3ccccc3C)ncn2)cn1,inactive,–
COc1ccc(C(=O)N2CCC3(CCCN(C(=O)Nc4cccc(C#N)c4)C3)CC2)cc1,inactive,–
N[C@@H](CSCc1ccc(I)cc1)C(=O)O,–,3.9% [at 11.4 µM]
O=C(OCCN1CCCCC1)c1c[nH]c2ccccc12,inactive,–
O=c1c2ccccc2nc2n1CCc1c-2[nH]c2ccccc12,inactive,–
CN(C)/C(CN1CCN(C=O)CC1)=C1\N=C(c2ccccc2)OC1=O,inactive,–
OC(CNCc1ccc(F)cc1)(c1ccc(F)cc1)c1ccc(F)cc1,0.794 µM (active),–
Cc1ccccc1C(=O)NNC(=O)c1ccoc1C,inactive,–
COc1ccc2[nH]cc(CCNc3nc(-c4ccccc4OC)nc4ccccc34)c2c1,12.6 µM (active),–
CCc1nnc(NC(=O)CCC(=O)N2CCN(c3ccccn3)CC2)s1,inactive,–

Structure (SMILES),AC50,"activity, negative = inhibition"
COc1ccc(C(=O)c2ccc(OC)c(OC)c2)cc1OC,inactive,–
O=C(N/C(=C\c1cccs1)C(=O)N1CCCCCC1)c1ccccc1,inactive,–
CC(C)(C)OC(=O)[C@H]([C@@H]1N[C@@H](C(=O)O)C(C)(C)S1)N1C(=O)c2ccccc2C1=O,–,13.9% [at 11.4 µM]
CNc1nc(-c2c(C)noc2C)nc2ccccc12,inactive,–
C/C=C1\C(=O)C[C@@H]2[C@@H]3CCC4=CC(=O)CC[C@@]4(C)[C@H]3CC[C@@]12C,inactive,–
O=C(CC1(O)CCCCC1)OC1CCCC1,–,-5.94% [at 11.4 µM]
CCN[C@@H]1C[C@H](C)S(=O)(=O)c2sc(S(N)(=O)=O)cc21,inactive,–
COCCCNC(=O)C1CC(=O)N(CCc2ccc(OC)c(OC)c2)C1 (centres undefined),inactive,–
CSc1ccc2nnc(-c3cccc(F)c3)n2n1,inactive,–
COc1cccc(Nc2ncc3nc(CCc4ccccc4)c(=O)n(CCC#N)c3n2)c1,inactive,–
O=C(Cc1ccccc1)Nc1nc2ccc(Cl)cc2c2nc(-c3ccco3)nn12,10 µM (active),–
CCc1ccc(N2CC(C)Cn3c2nc2c3c(=O)n(CCN3CCOCC3)c(=O)n2C)cc1 (centres undefined),inactive,–
Cc1nc2ncnn2c(C)c1CCC(=O)Nc1ccc(S(=O)(=O)N2CCCCCC2)cc1,inactive,–
Cn1cc(-c2nc3cncnc3n(Cc3ccc(F)cc3)c2=O)c2ccccc21,inactive,–
COC(=O)[C@@H]1CC[C@H](C)[C@@H](c2ccc(C)cc2)N1C(=O)c1ccc(/C=N\O[C@@H](C)c2cn([C@H]3COC[C@H]3O)nn2)cc1,–,-10% [at 11.4 µM]
Clc1ccccc1CNCC1CCC(CNCc2ccccc2Cl)CC1 (centres undefined),12.6 µM (active),–
O=C(O)c1cc(=O)cc(C(=O)O)[nH]1,inactive,–
CCCS(=O)(=O)N1CCCC(C(=O)NCCN2CCC(Cc3ccccc3)CC2)C1 (centres undefined),0.501 µM (active),–
CN1CCN(c2nc(-c3ccoc3)nc3ccccc23)CC1,15.8 µM (active),–
Cc1cc2c(nc1C)CCCN2C[C@H](O)CN1CCCc2nc(-c3ccc(Br)cc3)ccc21,3.16 µM (active),-14.3% [at 11.4 µM]
O=C1COc2ccccc2CN1,inactive,–
CCCNC(=O)OC[C@@H]1O[C@H](CCON=C(C)C)C=C[C@@H]1Oc1ccc(OC)cc1,–,-7.52% [at 11.4 µM]

Structure (SMILES),AC50,"activity, negative = inhibition"
CC[C@H](Cc1c(I)cc(I)c(N)c1I)C(=O)O,inactive,–
Cn1ncc2c(NCCc3ccccc3)nc(Cl)nc21,0.126 µM (active),–
CS(=O)(=O)N1CCC2(CC1)CN(c1ccncc1)C2,inactive,–
CS(=O)(=O)N1CCC2(CCCN(C(=O)Nc3cccc(F)c3)C2)CC1,inactive,–
Cc1ccc(N=C/C(C(=O)C(F)(F)F)=C(\O)c2cccs2)cc1,inactive,–
CN(C)CCN1C(=O)C(O)=C(C(=O)c2cc3ccccc3o2)C1c1cccc(Br)c1 (centres undefined),inactive,–
CN1CCc2cccc3c2[C@@H]1Cc1ccc(O)c(O)c1-3,inactive,–
O=c1c2ccccc2nnn1CSc1nnc(COc2ccc(Cl)cc2)n1Cc1ccco1,inactive,–
O=C(NNS(=O)(=O)c1ccccc1)c1cccnc1,–,14.2% [at 11.4 µM]
COc1ccc(-c2cc(=O)c3c(O)cc(O)cc3o2)cc1,12.6 µM (active),–
Cc1cc(N)ccc1NC(=O)c1ccccc1,inactive,–
Cc1cccc(CNc2nc(-c3cccc(NS(C)(=O)=O)c3)nc3ccccc23)c1,12.6 µM (active),–
COc1ccc(-n2c(C)cc(C=O)c2C)cc1Cl,inactive,–
C1CCc2c(nc3nnnn3c2NC2CCCC2)C1,inactive,–
COc1ccc(C(O)P(=O)(OC(C)C)OC(C)C)cc1OC (centres undefined),inactive,–
N#Cc1ccc(C(c2nnnn2Cc2ccccc2)N2CCCC2)cc1 (centres undefined),7.94 µM (active),–
O=S(=O)(/N=C(/Nc1ccc(F)cc1F)c1ccc(Cl)cc1)c1ccccc1,inactive,–
CN(CCO)c1nc(N)c2c(N)nc3c(c2c1C#N)CC(=O)N3C1CCCC1,inactive,–
O=[N+]([O-])c1cc(Cl)cc2c1nc(NCCO)c1ccccc12,–,-18% [at 11.4 µM]
N[C@@H](Cc1cc(-c2ccc(Cl)cc2Cl)cc(CP(=O)(O)O)c1O)C(=O)O,inactive,–
